Screening data as filed in PubChem BioAssay.
Most compounds without a hit are left out; they make up all but 6.7% or so of the library.
Pf_Dd2_inh = P. falciparum Dd2 growth inhibition | SYBR Green, 72 h; stronger effect = lower value | 94,000 tested, 2.3% active | activity change, % at 10 µM; in the data active = activity change below about -80%; inconclusive = no clear call, values can overlap the other calls
T_cruzi_growth-1 = blocks T. cruzi growth in NIH3T3 culture; AID 624255; 77,000 tested, 5.9% active; inhibition, % at 8.34 µM; T. cruzi beta-gal in NIH3T3, GalScreen luminescence, 90 h;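 active = mean inhibition above about 93%, with at least 55% of replicates each passing it, limit read from the data, passing the limit was not always enough; inconclusive = only one of those two conditions holds; inactive = neither condition holds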
C_diff_HTS = inhibitors of Clostridium difficile growth | 86,000 tested, 0.25% active | growth activity, negative = inhibition, % at 16 µg/mL (by protocol) | Clostridium difficile clinical isolate growth, OD600, 24 h; stronger effect = lower value;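 active = mean growth activity at or below -80% and every replicate also at or below -80%; inconclusive = mean at or below -80% but some replicate above -80%; inactive = mean growth activity above -80%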;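 note: 0% = DMSO wells and -100% = levofloxacin 16 µg/mL wells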
T_cruzi_growth-2 = blocks T. cruzi growth in NIH3T3 host cells; shares compounds with T_cruzi_growth-1; T. cruzi beta-gal in NIH3T3, GalScreen luminescence, 90 h; inhibition, % at 8.35 µM; 5,600 tested, 72% active; AID 651739;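 active = mean replicate inhibition above about 95% and at least 55% of replicates individually reaching it, limit read from the data; inconclusive = only one of the two criteria is met; inactive = neither criterion is met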
T_cruzi_growth-3 = Trypanosoma cruzi proliferation inhibition; T. cruzi beta-gal in NIH3T3, GalScreen luminescence, 90 h; AID 651740; shares compounds with T_cruzi_growth-1; inhibition, % at 2.09 µM; 5,600 tested, 21% active;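 active = mean inhibition above about 95%, with at least 55% of replicates also reaching it, limit read from the data; inconclusive = meets just one of the two conditions; inactive = meets neither condition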;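 note: plate controls were neutral control median for no effect and positive control median for full effect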
NIH3T3_tox = cytotoxicity in mouse NIH/3T3 fibroblasts; shares compounds with T_cruzi_growth-1; NIH/3T3 viability, CellTiter-Glo ATP luminescence, 90 h; cytotoxicity (signal decrease), % at 8.35 µM; 5,600 tested, 14% active; AID 651742;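 active = mean signal decrease across replicates above about 35% based on untreated-well scatter, with enough replicates individually passing, limit read from the data; inconclusive = no rule stated though some were filed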;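 note: 0% = median of neutral control wells and 100% = median of positive control wells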
3T3_cytotox_2 = kills mouse NIH/3T3 fibroblasts. shares compounds with T_cruzi_growth-1. NIH/3T3 viability, CellTiter-Glo ATP luminescence, 90 h. 5,600 tested, 56% active. inhibition, % at 24.9 µM;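 active = mean loss of cell viability signal at or above a set limit, and enough replicates individually reaching it; inconclusive = meets only the mean limit or only the replicate share; inactive = meets neither condition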;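 note: 0% = median of neutral control wells and 100% = median of positive control wells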
Active calls of the source: *; u = inconclusive; x = no result given.

SMILES Pf_Dd2_inh T_cruzi_growth-1 C_diff_HTS T_cruzi_growth-2 T_cruzi_growth-3 NIH3T3_tox 3T3_cytotox_2
CO[C@@H]1CN(C)C(=O)c2ccc(NC(=O)Nc3ccccc3F)cc2OC[C@H](C)NC[C@@H]1C 23 -11 0 x x x x
C[C@@H](NC(=O)[C@@H]1[C@@H](CO)[C@@H]2Cn3c(cccc3=O)[C@H]1N2C(=O)C1CCC1)c1ccccc1 x 41 -2 x x x x
C[C@@H]1CN([C@@H](C)CO)C(=O)c2cc(C#CC3CCCCC3)cnc2O[C@H]1CN(C)S(=O)(=O)c1cccc(F)c1 -32 x 3 x x x x
C[C@@H]1CN([C@H](C)CO)C(=O)c2cc(C#CCN(C)C)cnc2O[C@@H]1CN(C)C(=O)c1ccc2c(c1)OCO2 7 x -1 x x x x
COc1ccc(NC(=O)Nc2ccc3c(c2)C(=O)N([C@H](C)CO)C[C@H](C)[C@H](CN(C)Cc2ccc(Cl)c(Cl)c2)OCCCC[C@H](C)O3)cc1 14 126* -1 95* 114* 5 16
OC[C@@H]1[C@@H](c2ccc(C#Cc3ccccc3F)cc2)[C@@H]2CN(Cc3cncnc3)CCCCN12 -17 83 -9 x x x x
COc1ccc(S(=O)(=O)Nc2ccc3c(c2)C(=O)N([C@@H](C)CO)C[C@@H](C)[C@H](CN(C)C(=O)Nc2ccc4c(c2)OCO4)OCCCC[C@H](C)O3)cc1 2 44 -4 x x x x
N#C[C@H]1[C@H](c2ccc(C#Cc3ccc(F)cc3)cc2)[C@H](CO)N1C(=O)C1CCC1 -46 99* -14 112* 72 11 83*
CC(C)C#Cc1ccc2c(c1)O[C@@H](CN(C)C(=O)c1ccccc1)[C@@H](C)CN([C@@H](C)CO)S2(=O)=O -72 80 2 x x x x
CN(C)C(=O)c1ccc(-c2ccc([C@H]3[C@H](CO)N4CCCCN(C(=O)C5CCC5)C[C@@H]34)cc2)cc1 -27 100* -9 95* 90 7 42*
CNC[C@@H]1OCCCC[C@H](C)Oc2ccc(NC(=O)NC3CCCCC3)cc2C(=O)N([C@@H](C)CO)C[C@@H]1C 17 111* -1 -22 -1 -15 -6
CCNC(=O)C[C@@H]1CC[C@H]2[C@@H](COc3ccc(NC(=O)Cc4ccccc4)cc3C(=O)N2C)O1 0 105* 0 104* 4 15 23
O=C(CN1CCOCC1)N1CCCCN2[C@H](C1)[C@@H](c1ccc(/C=C/c3ccccc3)cc1)[C@@H]2CO -12 83 -8 x x x x
COc1ccc(NC(=O)O[C@@H](c2ccc(OC)c(O)c2)[C@H](CCO)OC)cc1 x x -3 x x x x
C[C@H](CO)N1C[C@H](C)[C@H](CN(C)Cc2ccccc2)Oc2ncc(C#Cc3cccnc3)cc2C1=O -20 101* x 70 15 15 33
O=C(C[C@H]1CC[C@H]2[C@@H](COC[C@@H](O)CN2Cc2ccccc2)O1)NCc1ccccc1Cl -2 6 x x x x x
Cc1noc(C)c1NC(=O)N(C)C[C@@H]1Oc2ccc(NS(=O)(=O)c3cn(C)cn3)cc2CC(=O)N([C@@H](C)CO)C[C@H]1C 40 6 -5 x x x x
C[C@@H]1CCCCO[C@H](CN(C)Cc2ccc(C(F)(F)F)cc2)[C@H](C)CN([C@@H](C)CO)C(=O)c2cc(NC(=O)Nc3cccc4ccccc34)ccc2O1 -43 u 0 103* 109* u 17
C[C@H]1CN([C@@H](C)CO)C(=O)c2cccc(NC(=O)Nc3cccc4ccccc34)c2O[C@H]1CN(C)C(=O)Nc1ccccc1 -12 102* -7 u 65 -17 8
COc1ccc2c3c([nH]c2c1)[C@@H](CO)N(C(=O)c1cccnc1)CC31CCN(C(=O)Nc2cccc(F)c2)CC1 -38 x 4 x x x x
C[C@H]1CCCCO[C@H](CN(C)S(=O)(=O)c2ccc(F)cc2)[C@@H](C)CN([C@@H](C)CO)C(=O)c2cc(NC(=O)c3ccccc3)ccc2O1 -75 x -8 x x x x
Cc1noc(C)c1NC(=O)Nc1ccc2c(c1)C(=O)N([C@H](C)CO)C[C@@H](C)[C@H](CN(C)Cc1ccc(C(=O)O)cc1)OCCCC[C@@H](C)O2 -16 37 x x x x x
O=C(Nc1ccc(Cl)c(Cl)c1)N[C@@H]1CC[C@@H](CCn2cc(C3CCCCC3)nn2)O[C@H]1CO -16 48 -1 x x x x
CN(C)CC(=O)N1CCCCN2[C@H](CO)[C@H](c3ccc(-c4cccnc4)cc3)[C@H]2C1 -52 108* 5 70 1 -6 2
O=C(Nc1ccccc1)N1CCCCN2[C@@H](CO)[C@@H](c3ccc(Br)cc3)[C@@H]2C1 -41 70 30 x x x x
SMILES Pf_Dd2_inh T_cruzi_growth-1 C_diff_HTS T_cruzi_growth-2 T_cruzi_growth-3 NIH3T3_tox 3T3_cytotox_2
C[C@@H]1CCCCO[C@@H](CN(C)Cc2ccccc2)[C@H](C)CN([C@@H](C)CO)C(=O)c2cc(NC(=O)c3ccncc3)ccc2O1 4 70 -4 x x x x
COc1ccc(S(=O)(=O)N(C)C[C@@H]2Oc3cc(-c4ccccc4OC)ccc3S(=O)(=O)N([C@H](C)CO)C[C@H]2C)cc1 -87* 127* 2 102* 51 6 58*
COc1ccc(CN(C)C[C@H]2Oc3ccc(NS(=O)(=O)c4ccc(Cl)cc4)cc3CC(=O)N([C@H](C)CO)C[C@H]2C)cc1 6 86 -15 x x x x
O=S(=O)(NCC[C@@H]1CC[C@H](NS(=O)(=O)c2cccc(Cl)c2)[C@@H](CO)O1)c1cccc(F)c1 2 8 12 x x x x
C[C@@H]1CN([C@@H](C)CO)C(=O)Cc2cc(NC(=O)C3CCCCC3)ccc2O[C@@H]1CN(C)Cc1ccc(Cl)c(Cl)c1 -7 84 -1 x x x x
O=C(Nc1ccc(C(F)(F)F)cc1)Nc1ccc2c(c1)[C@@H]1C[C@H](CC(=O)N3CCc4ccccc4C3)O[C@@H](CO)[C@@H]1O2 -32 153* -1 103* 114* 13 19
C[C@@H]1CCCCO[C@@H](CN(C)C(=O)Nc2ccc3c(c2)OCO3)[C@@H](C)CN([C@H](C)CO)C(=O)c2cc(NC(=O)NC3CCCCC3)ccc2O1 -13 -57 0 x x x x
CC(C)NC(=O)N(C)C[C@@H]1OCCCC[C@H](C)Oc2ccc(NC(=O)Nc3ccc(C(F)(F)F)cc3)cc2C(=O)N([C@H](C)CO)C[C@@H]1C -3 100* -5 100* 1 12 14
C[C@@H]1CN([C@@H](C)CO)C(=O)Cc2cc(NS(C)(=O)=O)ccc2O[C@H]1CN(C)Cc1ccc(C(=O)Nc2ccccc2N)cc1 8 48 3 x x x x
